Only some compounds are listed: those with a hit (about 6.7% of all), similar ones and a draw of the others.
KB-V1 cytotox – kills drug-selected multidrug resistant KB-V1 cells; KB-V1 MDR cells viability, CellTiter-Glo, 72 h; Potency, µM (top dose mostly 46.1 µM), actives largely listed as cytotoxic; actives 3.4% (n = 400,000); note: % is set by controls: 0 for no effect and ±100 for the full control effect; nearly all actives have a fitted effect of over 60% in size
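Cytotoxicity toward P-gp-expressing KB-V1 cells was determined as loss of CellTiter-Glo luminescence after 72 h at 37 degrees C. Compounds were tested in quantitative HTS format across a concentration range, with curves fitted to normalized data.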
MCF10A rereplic – inducers of DNA re-replication in MCF 10A breast cells; MCF 10A DNA re-replication, Hoechst nuclear intensity, 48 h; Potency, µM (titrated, usually from 46.1 µM), for the others: top-dose activity, positive = re-replication, hits mostly activators; actives 2.9% (n = 350,000); note: % of control where 0% means no effect; nearly all actives have a fitted effect of over 50% in size
PINK1 modulator – changes PINK1 expression. PINK1 immunofluorescence, high-content cytometry, 24 h. Potency, µM (series often up to 76.6 µM), without a hit: top-dose activation (PINK1 increase), usual class: activators. actives 0.2% (n = 410,000). AID 624263; active = well fitted activation curve with a large enough effect; inconclusive = small, poorly fitted or top-dose-only effect; cell line not stated here; note: % of control where 0% means no effect; nearly all actives have a fitted effect of over 65% in size
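Fluorescence from anti-PINK1 antibody, together with nuclear and cell stains, was scanned on a laser-scanning cytometer. Before staining, stable-line cells were incubated 24 hours with compounds at 5 concentrations; primary antibody 12 h at 10 degrees C.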
SW480 rereplic – DNA re-replication induction in SW480 cells. SW480 DNA re-replication, Hoechst DNA content imaging, 48 h. actives 1.8% (n = 340,000). Potency, µM (highest dose often 46.1 µM), for the others: at the highest dose re-replication activation, usual class: activators; note: % of control where 0% means no effect; nearly all actives have a fitted effect of over 55% in size
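Quantitative HTS format with DMSO vehicle controls; 48 hr drug incubation at 37 C, then 40 min Hoechst staining and scanning imager measurement at 405 nm excitation.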
KB-3-1 cytotox – kills parental KB-3-1 adenocarcinoma cells; KB-3-1 viability, CellTiter-Glo ATP luminescence, 72 h; Potency, µM (top dose mostly 46.1 µM), most hits filed as cytotoxic; actives 1.4% (n = 400,000); AID 1347075; note: % is set by controls: 0 for no effect and ±100 for the full control effect; nearly all actives have a fitted effect of over 60% in size
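Luminescent ATP read-out (CellTiter-Glo) measures survival of drug-naive KB-3-1 cells after 72 h compound exposure at 37 °C. Titration series was screened from lowest to highest concentration, with DMSO vehicle plates as background controls.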
Starred values were filed as active, the others as inactive; i = inactive; ? = inconclusive; nt = no result shown; [ ] = another dose, or the depositor's remark. Unless noted, calls come from the whole dose curve; as a rule, active = well fitted curve in the direction sought with a large enough effect; inconclusive = small, poorly fitted or top-dose-only effect, or another doubt; inactive = no such curve, though single readings can be large; an effect the other way counts as inactive or inconclusive. Potency is the fitted concentration of half-maximal effect.

SMILES	KB-V1 cytotox	MCF10A rereplic	PINK1 modulator	SW480 rereplic	KB-3-1 cytotox
Cc1cc(NC(=O)/C=C/c2ccc(Br)cc2)no1	?	4%	2%	10µM*	i
CCS(=O)(=O)N1CCC(C(=O)NCCCOC)CC1	i	?	-1%[38.3 µM]	15µM*	i
O=C(Nc1ccccn1)c1cc(-c2ccc(Cl)s2)nc2ccccc12	?	21µM*	3%	-2%	?
Cc1ccc(S(=O)(=O)c2c(Nc3ccccc3)sc(C(=O)c3ccc4c(c3)OCO4)c2N)cc1	?	nt	5%	nt	?
CCCCCCC[n+]1ccc(/C=C/c2c[nH]c3ccccc23)cc1	i	nt	nt	nt	0.41µM*
CCn1c2ccccc2c2cc(NC(=O)c3cc(OC)c(OC)c(OC)c3)ccc21	?	?	7%	0.82µM*	0.58µM*
COc1ccccc1-n1cc(-c2ccc(Br)cc2)[nH]c1=S	i	14%	7%	?	i
COc1cc(/C=C2\SC(=S)N(CCC(=O)Nc3ccc(O)cc3)C2=O)cc(OC)c1OC	i	16µM*	1%	?	i
CC(C)CN1C(=O)CN(S(C)(=O)=O)CC1(C)C(=O)NC(C)C (stereo not drawn)	i	nt	nt	nt	i
CCN(CC)S(=O)(=O)c1ccc(C)c(NC(=S)N2CCN(Cc3ccc4c(c3)OCO4)CC2)c1	?	?	-2%	-5%	23µM*
Cc1cccc(CNC(=O)c2c3n(c(C)cc2=O)-c2ccccc2SC(c2sccc2C)C3)n1 (stereo not drawn)	nt	nt	0%	nt	nt
Cc1cc(NC(=O)/C=C/c2ccco2)ccc1NC(=O)c1ccccc1	i	17%	-1%	11%	i
CSC(SC)=C(C#N)C(=O)c1ccccc1	?	23µM*	4%	?	i
CCOC(=O)C(Cc1ccccc1)NC(=O)CCc1nnc2ccc(N3CCCC3)nn12 (stereo not drawn)	i	-1%	1%	-2%	i
Cc1ccc(NC(=O)C2(C)CCN2C(=O)Cc2cc(F)ccc2F)cc1 (stereo not drawn)	i	nt	3%	nt	i
COc1ccc(OC)c2c(C)ccnc12	i	nt	nt	nt	i
Cc1ccc(OCc2cc(C(=O)N(C)Cc3cnn(-c4ccccc4C)c3)no2)cn1	?	10%	0%	1%	18µM*
C=CCNC(=S)N/N=C/c1ccc(N(CC)Cc2ccccc2)cc1	13µM*	?	0%	18µM*	?
Cn1cc(CN2CCOc3ccc(C(O)C4CCCCC4)cc3C2)cn1 (stereo not drawn)	nt	nt	0%	nt	nt
COc1ccc(NC(=O)C(=O)NCC(c2ccco2)N2CCc3ccccc3C2)cc1OC (stereo not drawn)	?	17%	1%	4%	i
O=C(CCCCl)Oc1ccc2cc(-c3ccc4ccccc4n3)c(=O)oc2c1	i	6.5µM*	3%	2.1µM*	i
COc1ccccc1N1CCN(C2CCN(C(=O)c3cccc(F)c3)CC2)CC1	16µM*	12%	-1%	-2%	i
COc1ccc(OC)c(-c2cc(C(=O)NC(C)c3ccccc3)no2)c1 (stereo not drawn)	i	nt	3%	nt	i
O=C1NC(c2ccc(Br)cc2)Nc2ccccc21 (stereo not drawn)	6.5µM*	18µM*	6%	?	?
O=C(Nc1ccc(N2CCCCC2)c(S(=O)(=O)Nc2ccccc2Cl)c1)c1cccnc1	nt	18µM*	?	?	nt
CCCCCCCCNC(=O)c1cnccn1	i	5%	8%	?	i
Cc1ccc(NC(=O)CS(=O)CC(=O)Nc2cnc3ccccc3c2)cc1Cl (stereo not drawn)	i	24%	3%	-1%	i
COc1ccc(NC(=O)c2cc(-c3ccccn3)nc3c(C)cc(C)cc23)c(C)c1	nt	10µM*	16%	?	nt
CCN1C[C@@H]2[C@@H]3C(=O)N(C)C(=O)[C@@H]3[C@](Cc3ccccc3)(C(=O)OC)N2C1=NCc1ccccc1	i	1%	0%	3%	i

Compound activity (PubChem)
